{"source": "paper PMC7826789", "about": "(International Journal of Molecular Sciences, 2021);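 also: KINOMEscan scanMAX binding as percent activity remaining versus control; lower means stronger binding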"}
{"tested_on": "JAK2(JH1domain-catalytic)", "details": "Compound Concentration (nM):1000", "units": {"Percent Control": "%"}}
{"smiles": "O=C1Nc2ccc(C(=O)c3ccco3)cc2C1=Cc1cc(Cl)c(O)c(Cl)c1", "note": "[GW406108X]", "Percent Control": 47}
{"smiles": "CC(C)COC(=O)c1ccc2c(c1)/C(=C/Nc1ccc(S(N)(=O)=O)cc1)C(=O)N2", "note": "[GW416981X]", "Percent Control": 63}
{"smiles": "Cl.O=S1CCN(Cc2ccc(-c3ccc4ncnc(Nc5ccc(OCc6ccccc6)c(F)c5)c4c3)o2)CC1", "note": "[GW576924A]", "Percent Control": 100}
{"smiles": "CCn1c(-c2nonc2N)nc2c(C#CC(C)(C)O)nc(OCCNC)cc21.Cl", "note": "[GSK949675]", "Percent Control": 96}
{"smiles": "COc1cc(C=NNc2ncnc3c2cnn3-c2ccccc2)ccc1O", "note": "[GW513184X]", "Percent Control": 72}
{"smiles": "Cl.O=C(Nc1ccc(Oc2ccc3[nH]c(NC(=O)c4ccccc4)nc3c2)cc1)Nc1cc(C(F)(F)F)ccc1F", "note": "[GW709042A]", "Percent Control": 100}
{"smiles": "Nc1ncnc2occ(-c3ccc(NC(=O)Nc4cc(C(F)(F)F)ccc4F)cc3)c12", "note": "[GW770249X]", "Percent Control": 62}
{"smiles": "NS(=O)(=O)c1ccc(N/N=C2\\C(=O)Nc3ccc(C(=O)NCc4ccncc4)cc32)cc1", "note": "[GW300657X]", "Percent Control": 64}
{"smiles": "C/C(Nc1ccc(S(N)(=O)=O)cc1)=C1/C(=O)Nc2ccccc21", "note": "[GW335962X]", "Percent Control": 73}
{"smiles": "C[C@@H](Oc1cc(-n2cnc3ccc(OC4CCN(C)CC4)cc32)sc1C(N)=O)c1ccccc1Cl", "note": "[GSK579289A]", "Percent Control": 75}
{"smiles": "COc1ccc2[nH]c3c4[nH]c5ccc(OC)cc5c4c4c(c3c2c1)C(=O)NC4=O", "note": "[GW296115X]", "Percent Control": 84}
{"smiles": "CN1CCN(C(=O)c2ccc(NC(=O)Nc3ccc(N(C)c4ccnc(Nc5ccc(CS(C)(=O)=O)cc5)n4)cc3)cc2)CC1.Cl", "note": "[GW830263A]", "Percent Control": 4.7}
{"smiles": "CCc1ccc(Oc2nccc(-c3c(-c4ccc(F)cc4)ncn3C3CCNCC3)n2)cc1", "note": "[SB-242719]", "Percent Control": 90}
{"smiles": "NS(=O)(=O)c1ccc(N/N=C2\\C(=O)Nc3ccc(Cl)cc32)cc1", "note": "[GW280670X]", "Percent Control": 100}
